Molecules are shown by their SMILES. Where “and” joins values, the source holds several entries; their conditions need not be identical. Equal values may be shown once.

Common to all, as to format: functional
Experiment [1] has as its target Solute carrier family 2, facilitated glucose transporter member 1 (Homo sapiens) (UniProt P11166). Description: ST_JUDE_LEISH: Cytotoxicity at 2uM final concentration against transgenic Leishmania Mexicana promastigotes LmGLUT1 that are glucose transport deficient and complemented with the human glucose transporter GLUT1. Activity is measured by DNA content using SYBR green in vitro.

Experiment [2] has as its target Hexose transporter 1 (Plasmodium falciparum) (UniProt O97467). In words: ST_JUDE_LEISH: Cytotoxicity at 2uM final concentration against transgenic Leishmania Mexicana promastigotes LmPfHT that are glucose transport deficient and complemented with the Plasmodium falciparum hexose transporter. Activity is measured by DNA content using SYBR green in vitro.
Experiment [3] concerns the target Glucose transporter (Leishmania mexicana) (UniProt O61059). Description: ST_JUDE_LEISH: Cytotoxicity at 2uM final concentration against transgenic Leishmania Mexicana promastigotes LmGT2 that are glucose transport deficient and complemented with the L. Mexicana glucose transporter 2. Activity is measured by DNA content using SYBR green in vitro.

Chain of Solute carrier family 2, facilitated glucose transporter member 1 (Homo sapiens) (P11166 whole entry): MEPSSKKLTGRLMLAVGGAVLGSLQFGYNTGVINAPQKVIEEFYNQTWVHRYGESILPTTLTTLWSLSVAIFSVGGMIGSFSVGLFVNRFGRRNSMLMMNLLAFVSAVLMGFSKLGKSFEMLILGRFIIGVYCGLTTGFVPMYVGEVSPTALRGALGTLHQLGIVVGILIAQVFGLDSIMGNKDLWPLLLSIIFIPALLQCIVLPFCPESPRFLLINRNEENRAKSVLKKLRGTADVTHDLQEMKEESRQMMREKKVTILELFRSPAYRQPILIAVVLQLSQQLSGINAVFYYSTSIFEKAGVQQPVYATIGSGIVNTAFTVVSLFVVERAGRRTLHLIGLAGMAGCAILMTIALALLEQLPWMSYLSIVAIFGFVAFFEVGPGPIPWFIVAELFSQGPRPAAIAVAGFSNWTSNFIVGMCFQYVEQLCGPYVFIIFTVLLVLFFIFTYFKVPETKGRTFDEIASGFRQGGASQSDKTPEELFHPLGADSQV

As for `CC(C)CNCc1cccc(-c2cccc(CN(C(=O)c3cccs3)C3CCN(Cc4ccccc4)CC3)c2)c1`, the inhibition was determined as 11.3% in experiment [1], 7.75% in experiment [2] and 6.04% in experiment [3].
With `N[C@@H](CCN1CCC(c2cccc(O)c2)CC1)Cc1ccc(F)c(F)c1`, the inhibition in experiment [1] amounted to 3.74%; in experiment [2], 2.04%; in experiment [3] it was 0.73%.
Turning to `COc1cccc(O)c1CNCC(O)c1cccc(C(F)(F)F)c1` (configuration not stated), the inhibition is 0.43% in experiment [1], 0.5% in experiment [2] and 0.29% in experiment [3].
Turning to `COc1ccc(CC(C)NCC(O)c2cccc(C(F)(F)F)c2)cc1` (configuration not stated), the figures for the inhibition in experiment [1], in experiment [2] and in experiment [3] were 9.76%, 8.74% and 8.93%, respectively.
Consider `COCCNCc1ccc(-c2cccc(CN(C(=O)CCC3CCCC3)C3CCN(Cc4ccccc4)CC3)c2)cc1`, for which the inhibition in experiment [1] was -4.16%; in experiment [2] it was 1.28%; in experiment [3], -1.05%.
As to `CC(=O)Nc1ccc(CN2CCC(N(C)c3ccc(NC(=O)c4cccc(C)c4)cc3)CC2)cc1`, the figures for the inhibition in experiment [1], in experiment [2] and in experiment [3] were 8.7%, 10.9% and 9.57%, respectively.
Consider `Cc1ccc(CC(C)NCC(O)c2cccc(C#N)c2)cc1` (configuration not stated), for which the inhibition worked out at 9.34% in experiment [1], 13.4% in experiment [2] and 9.79% in experiment [3].
For `CCC1=C[C@@H]2CN(C1)Cc1c([nH]c3ccccc13)[C@@](C(=O)OC)(c1cc3c(cc1OC)N(C)[C@H]1[C@@](O)(C(=O)OC)[C@H](O)[C@]4(CC)C=CCN5CC[C@]31[C@@H]54)C2` the same measures were 2.2%, 4.15% and 2.69%.
On to `O=C(/C=C/c1ccc(Cl)c(Cl)c1)N1CCC(CN2CCC(c3c[nH]c4ccc(NS(=O)(=O)c5cccs5)cc34)CC2)CC1`, for which the figures for the inhibition in experiment [1], in experiment [2] and in experiment [3] were 6.53%, 5.86% and 5.21%, respectively.
As for `O=C(NC1CCC(CN2CCC(c3c[nH]c4ccccc34)CC2)CC1)c1csc(-c2cccc(Cl)c2Cl)n1` (configuration not stated), the inhibition in experiment [1] worked out at 5.32%; in experiment [2], 4.16%; in experiment [3] it was 2.71%.
In the case of `Cc1cc(C(=O)NC2CCN(CC3(c4ccc(Cl)cc4)CCC3)CC2)on1`, the inhibition in experiment [1] was 0.83%; in experiment [2], -0.05%; in experiment [3] it was 0.13%.
For the compound `C=C[C@H]1CN2CC[C@@H]1C[C@H]2[C@H](O)c1cc(-c2ccc(F)cc2)nc2ccc(OC)cc12`, the inhibition in experiment [1] stood at 6.56%; in experiment [2], 4.6%; in experiment [3], 3.68%.
For `O=C(Nc1ccc(Oc2ccccc2)cc1)NC1CCC(CN2CCC(c3c[nH]c4ccccc34)CC2)CC1` (configuration not stated), the inhibition in experiment [1] was 1.21%; in experiment [2], 0.51%; in experiment [3], -0.05%.
In the same order, the values of `CC(Cc1ccc(C2=CCNCC2)cc1)NCC(O)c1cccc(C(F)(F)F)c1` (configuration not stated) are -2.15%, -1.67% and -0.93%.
For `CCN1CCC2(c3cccc(OC)c3)Cc3nc4ccccc4c(-c4ccccc4)c3CC2C1` (configuration not stated) the same measures were 3.21%, 1.3% and 2.12%.
Take `CC[C@H]1CN2CC[C@H]1C[C@H]2[C@H](O)c1cc(N2CCCC(C(=O)N(CC)CC)C2)nc2ccc(OC)cc12` (some centres not stated): the inhibition in experiment [1] was determined as 1.75%; in experiment [2] it was 2.21%; in experiment [3], 0.33%.
Turning to `O=C(/C=C/c1ccc(Cl)c(Cl)c1)N1CCC(CN2C3CCC2CC(c2c[nH]c4ccccc24)C3)CC1` (configuration not stated), the inhibition in experiment [1] was found to be 2.43%; in experiment [2], 1.51%; in experiment [3], 0.89%.
As for `CCCCCC(C)C(C)c1cc(O)c2c(c1)OC1(C(C)C)CC(O)C(C)C2C1` (configuration not stated), the inhibition in experiment [1] was 5.93%; in experiment [2], 5.5%; in experiment [3], 6.4%.
In the same order, the values of `c1ccc2c(NCCCCCCCCCNc3c4ccccc4nc4ccccc34)c3ccccc3nc2c1` are 3.03%, 6.11% and 2.42%.
As for `CCC(C)CN1CCC(N(C)c2cc(NC(=O)c3cccc(C)c3)ccn2)CC1` (configuration not stated), the inhibition is -1.69% in experiment [1], 1.14% in experiment [2] and -0.14% in experiment [3].
On to `COc1cccc(C(=O)C2CC2CN2CC=C(c3c[nH]c4ccc(OC)nc34)CC2)c1` (configuration not stated), for which the values for the inhibition in experiment [1], in experiment [2] and in experiment [3] were 0.65%, 1.41% and 1.94%, respectively.
On to `CC(Cc1ccc(C(C)(C)C)cc1)NCC(O)c1ccccc1` (configuration not stated), for which the figures for the inhibition in experiment [1], in experiment [2] and in experiment [3] were 2.91%, -0.46% and 0.43%, respectively.
For the compound `CCCCCc1cc(O)c2c(c1)OC(C)(C)CC2C1=CCN(Cc2cnc3ccccc3c2)CC1` (configuration not stated), the inhibition in experiment [1] worked out at 1.53%; in experiment [2] it was 1.25%; in experiment [3], 0.64%.
As to `Cc1nc(-c2ccc(-c3ccc(C(=O)Nc4ccc5c(c4)C4(CCNCC4)CO5)cc3)c(C)c2)no1`, the inhibition in experiment [1] is 2.05%; in experiment [2] it was 5.12%; in experiment [3], 1.93%.
`O=C(/C=C/c1ccc(Cl)c(Cl)c1)N1CCC2CC(N3CCC(c4c[nH]c5ccccc45)CC3)CCC2C1` (configuration not stated): the inhibition was 3.41% in experiment [1], -0.87% in experiment [2] and 0.24% in experiment [3].
For `FC(F)(F)c1ccc(NC(=S)N2CCC(CN3CCC(c4c[nH]c5ccccc45)CC3)CC2)cc1` the same measures were -0.87%, -0.06% and 2.98%.
With `CCOc1ccc2nccc([C@@H](O)[C@@H]3C[C@@H]4CCN3C[C@@H]4CC)c2c1`, the inhibition is 1.23% and 2.9% in experiment [1]; 1.71% and 3.63% in experiment [2]; 3.59% and -0.94% in experiment [3].
Regarding `CC[C@H]1CN2CC[C@H]1C[C@H]2[C@H](OC(=O)c1ccccc1)c1cc(C#N)nc2ccc(OC)cc12`, the inhibition in experiment [1] was 1.81%; in experiment [2], -0.58%; in experiment [3], 0.6%.
Regarding `CC(C)CNCc1cccc(-c2cccc(CN(C(=O)NC3CCCCC3)C3CCN(Cc4ccccc4)CC3)c2)c1`, the values for the inhibition in experiment [1], in experiment [2] and in experiment [3] were 8.3%, 4.64% and 5.98%, respectively.
Consider `CC(=O)Nc1ccc(OCCN(CC(F)(F)F)c2ccc(C#N)cc2C(F)(F)F)cc1`, for which the inhibition in experiment [1] was found to be 2.13%; in experiment [2], 2.71%; in experiment [3], 0.98%.
For `O=C(/C=C/c1ccc(Cl)c(Cl)c1)NC1CCC(CN2CCC(c3c[nH]c4ccccc34)C(O)C2)CC1` (configuration not stated), the inhibition in experiment [1] is 5.68%; in experiment [2], 3.72%; in experiment [3], 4.19%.
As for `CCCCCSc1cc(O)c(C(CNC)C(C)C)cc1OC` (configuration not stated), the inhibition in experiment [1] is 1.1%; in experiment [2] it was -1.89%; in experiment [3], -2.39%.
As for `O=C(C=Cc1ccc(-c2ccccc2)cc1)NC1CCC(CN2CCC(c3c[nH]c4ccccc34)CC2)CC1` (configuration not stated), the inhibition in experiment [1] was 6.41% and 5.7%; in experiment [2] it was 7.57% and 7.18%; in experiment [3] it was 6.53% and 3.78%.
For `O=C(/C=C/c1ccc(Cl)c(Cl)c1)N1CCC(CN2CCC(c3c(Br)[nH]c4ccccc34)CC2)CC1`, the results for the inhibition in experiment [1], in experiment [2] and in experiment [3] were 2.44%, 0.45% and 0.55%, respectively.

By inhibition is commonly meant the change of the read-out against control, counted positive when it falls.

Source of the values: ChEMBL document CHEMBL3433997, “St. Jude Leishmania screening dataset” (2016).
